The results in this text go back to PubChem BioAssay (NCATS).

“And” between values parts separate entries of the source, which are not always exact repeats. Identical values can stand only once. Records with an inconclusive call do not appear. The source made the active and inactive calls. Unless noted, calls come from the whole dose curve. Bridge positions count the residues as written; N and C are the ends. Square brackets hold non-standard residues; d marks the D form. Peptide text beside a SMILES is read from it. * marks the point of attachment. ξ: configuration not given here. Octanoyl(6-Me) = CCC(C)CCCCC(=O)*; ξThr(3R) = C[C@@H](O)C(N)C(=O)O; dDab = NCC[C@@H](N)C(=O)O; Dab = NCC[C@H](N)C(=O)O

The nature of test [1]: qHTS for Inhibitors of the Functional Ribonucleoprotein Complex (vRNP) of Lassa (LASV) Arenavirus: LASV Primary Screen - GLuc reporter signal (AID 1347082; calls by dose curve; tested in HEK293 reporter line; note: % is set by controls: 0 for no effect and ±100 for the full control effect; nearly all actives have a fitted effect of over 60% in size). In general terms: qHTS replaces the single test concentration by a dilution series.
Test [2] can be described thus: qHTS for Inhibitors of the Functional Ribonucleoprotein Complex (vRNP) of Lassa (LASV) Arenavirus: Viability assay - alamar blue signal for LASV Primary Screen (AID 1347083; calls by dose curve; tested in HEK293 reporter line; note: nearly all actives have a fitted effect of over 80% in size; note: potency is the fitted concentration of half-maximal effect).
Test [3] in a line: qHTS for Inhibitors of the Functional Ribonucleoprotein Complex (vRNP) of Lymphocytic Choriomeningitis Arenaviruses (LCMV): Viability assay - alamar blue signal for LCMV Primary Screen (AID 1347085; calls by dose curve; tested in HEK293 reporter line; note: nearly all actives have a fitted effect of over 80% in size; note: potency is the fitted concentration of half-maximal effect).
Test [4] concerns the target Nucleoprotein (Lymphocytic choriomeningitis virus (strain Armstrong)) (UniProt P09992). The test can be described thus: qHTS for Inhibitors of the Functional Ribonucleoprotein Complex (vRNP) of Lymphocytic Choriomeningitis Arenaviruses (LCMV): LCMV Primary Screen - GLuc reporter signal (AID 1347086). For activity change, negative = inhibition: % is set by controls: 0 for no effect and ±100 for the full control effect. Note: nearly all actives have a fitted effect of over 70% in size. Note: potency is the fitted concentration of half-maximal effect.
A short description of test [5]: Cytotoxicity counterscreen for inhibitors of SARS-CoV-2 cell entry (AID 1645845). Note: nearly all actives have a fitted effect of over 50% in size. The essentials:
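48 h compound treatment (after 1 h preincubation), HEK293-ACE2 cells, 37 C/5% CO2; ATP luminescence endpoint; normalized to cell wells and media blanks.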
(The purpose of a counterscreen is to sort out artefacts and off-target activity.)

The nature of test [6]: Primary qHTS to identify inhibitors of SARS-CoV-2 cell entry (AID 1645846). Note: nearly all actives have a fitted effect of over 45% in size. Note: potency is the fitted concentration of half-maximal effect. To be noted: activity change, negative = inhibition: at 57.1 µM (top of the series) unless noted. In outline: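 Inhibition of spike-mediated entry was scored in human ACE2-transfected Expi293F cells. Particles were MLV-pseudotyped with Wuhan-Hu-1 S carrying a 19-aa C-terminal deletion; signal was luciferase after two days, scaled between spike PP and fusion-protein-free PP.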

The test system of another test is CRL-7250. The test can be described thus: qHTS assay to identify novel small-molecules to repurpose for Merkel cell carcinoma treatment (AID 1296009; active = well fitted inhibition curve with a large enough effect; note: nearly all actives have a fitted effect of over 60% in size). To be noted: MCC and control cell lines, CellTiter-Glo viability, 72 h; series mostly up to 92 µM. The essentials:
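72 hr, 37 degree celsius; NPC 8-pt / MIPE 11-pt dose response; compound pinned in DMSO; CellTiter-Glo, 10 min RT, luminescence; normalized to no-cell and DMSO controls.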

Test [7] in a line: Primary qHTS for inhibitors of SARS-S pseudo-typed particle cell entry (AID 1479145). Note: nearly all actives have a fitted effect of over 45% in size.
A short description of test [8]: Primary qHTS for Huh7 cytotoxicity: counterscreen for inhibitors of MERS-S pseudotyped particle cell entry (AID 1479147). Particulars: outcome: dose series up to 57.1 µM unless noted.
Test [9] can be described thus: Primary qHTS for inhibitors of MERS-S pseudo-typed particle cell entry (AID 1479149). Note: nearly all actives have a fitted effect of over 60% in size.
Test [10] is described as follows: Primary qHTS for Vero E6 cytotoxicity: counterscreen for inhibitors of SARS-S pseudo-typed particle cell entry (AID 1479150). Note: % is set by controls: 0 for no effect and ±100 for the full control effect. To be noted: outcome: dose series up to 57.1 µM unless noted.
Test [11] in a line: qHTS profiling of the MIPE4 collection as inhibitors of Plasmodium falciparum (3D7) proliferation (AID 743344; call rule not given here;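 note: scaled between DMSO vehicle wells and 0.29 µM artemisinin as full inhibition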). To be noted: P. falciparum 3D7 in erythrocytes, SYBR Green DNA fluorescence, 72 h; at 28.5 µM (top of the series) unless noted. The essentials:
(§1)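 Erythrocytes infected with P. falciparum (0.3% parasitemia, 2.5% hematocrit) incubated with compounds 72 h at 37 C, 5% CO2. Lysis with saponin/Triton buffer containing SYBR Green I, overnight at room temperature in the dark; DNA fluorescence (485/535 nm) normalised to 0.29 uM artemisinin and DMSO.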

Test [12] in a line: qHTS profiling of the MIPE4 collection as inhibitors of Plasmodium falciparum (DD2) proliferation (AID 743345; call rule not given here). Particulars: P. falciparum Dd2 in erythrocytes, SYBR Green DNA, 72 h; at 28.5 µM (top of the series) unless noted. The essentials: as §1
Test [13] in a line: qHTS profiling of the MIPE4 collection as inhibitors of Plasmodium falciparum (DD2) proliferation (Rep 2) (AID 743346; call rule not given here). To be noted: P. falciparum Dd2 in erythrocytes, SYBR Green DNA, 72 h; at 28.5 µM (top of the series) unless noted. The essentials:
as §1

Test [14] is described as follows: VSVG counterscreen qHTS to identify inhibitors of SARS-CoV-2 cell entry (AID 1645847). Note: potency is the fitted concentration of half-maximal effect; nearly all actives have a fitted effect of over 65% in size. The essentials:
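Luminescence from a luciferase reporter, normalised to bald particle and VSV-G pseudotyped particle wells, is the read-out. Cells are HEK293 expressing human ACE2, exposed to compound 1 h before a 48 h particle infection at 37 °C.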

Sequence of Nucleoprotein (Lymphocytic choriomeningitis virus (strain Armstrong)) (P09992 whole entry, looked up): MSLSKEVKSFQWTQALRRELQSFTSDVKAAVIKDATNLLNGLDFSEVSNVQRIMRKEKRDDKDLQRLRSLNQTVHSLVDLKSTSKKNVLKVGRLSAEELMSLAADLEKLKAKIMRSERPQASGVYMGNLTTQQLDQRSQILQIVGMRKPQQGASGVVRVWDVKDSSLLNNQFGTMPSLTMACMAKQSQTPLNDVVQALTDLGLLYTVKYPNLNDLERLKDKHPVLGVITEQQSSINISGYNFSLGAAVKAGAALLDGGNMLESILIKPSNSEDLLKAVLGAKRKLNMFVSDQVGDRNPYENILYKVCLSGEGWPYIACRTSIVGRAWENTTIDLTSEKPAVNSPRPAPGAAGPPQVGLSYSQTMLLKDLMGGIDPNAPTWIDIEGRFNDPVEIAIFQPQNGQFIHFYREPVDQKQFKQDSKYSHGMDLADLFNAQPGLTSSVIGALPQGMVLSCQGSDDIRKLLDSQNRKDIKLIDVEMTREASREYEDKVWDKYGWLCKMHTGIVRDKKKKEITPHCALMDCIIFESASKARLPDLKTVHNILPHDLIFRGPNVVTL

As to `CCCCCCCCCCCCCCCC(=O)O[C@H]1[C@@H](O)[C@@H](O)[C@@H]([C@H](NC(=O)[C@@H]2C[C@@H](CCC)CN2C)[C@H](C)Cl)O[C@@H]1SC`, the Potency entry in test [1], in test [2], in [3], in test [4], in [5] and in test [6] was “inactive” throughout. The Potency result in the test with CRL-7250 was “inactive”.

Take `COc1cc(F)c(C(C)C)cc1-c1ccc(C(F)(F)F)cc1CN1C(=O)O[C@H](c2cc(C(F)(F)F)cc(C(F)(F)F)c2)[C@@H]1C`: the Potency result (in test [1]; in test [5]; with CRL-7250) was “inactive” each time. The Potency in test [2] is 0.0273 µM (active); in test [3] it was 0.0193 µM (active). Moreover, in [6], the activity change, negative = inhibition was -5.3%.

Take `COc1ccc([C@@H]2CC(=O)c3c(O)cc(O[C@@H]4O[C@H](CO[C@@H]5O[C@@H](C)[C@H](O)[C@@H](O)[C@@H]5O)[C@@H](O)[C@H](O)[C@@H]4O)cc3O2)cc1O`: the Potency entry in test [1], in test [2], in test [4], in test [7], in test [9] and in [5] was “inactive” each time. For the same compound, the Potency result in the test on CRL-7250 is “inactive”. Also, the call in test [8] and in [10] was inactive.

For `Nc1ncnc2c1ncn2[C@@H]1O[C@H](CO)[C@@H](O)[C@@H]1O`, the Potency entry (in [1]; in test [2]; in test [4]; in [5]; with CRL-7250) was “inactive” throughout. For the same compound, the Potency in test [6] was 28.2 µM (active).

Take `CS(=O)(=O)c1ccc(-c2cnc(N)c(C(=O)Nc3ccccc3)n2)cc1`: the Potency result (in [1]; in test [4]; in test [5]; in the test on CRL-7250) was “inactive” in each case. For the same compound, the activity change, negative = inhibition in test [6] was -1.17%.

On to `Cc1ccc2c(c1)c1c(n2CCc2ccc(C)nc2)CCN(C)C1`, for which the Potency result (in [1]; in [4]; in the test on CRL-7250) was “inactive” throughout.

As to `CC1(C)CC(O)CC(C)(C)N1[O]`, the parasite growth, % of DMSO control in test [11] worked out at 99.3%. This compound also came in with a parasite growth remaining, % of DMSO control (lower = more inhibition) in test [12] of 97.3%. The compound further registered a parasite growth, % of control (lower = inhibition) in [13] of 73%. Besides, the Potency entry (in [1]; in test [2]; in [4]; with CRL-7250) was “inactive” in each case.

Regarding `CC[C@H](NC(=O)[C@H](C)NC)C(=O)N1C[C@@H](O)C[C@H]1Cc1c(-c2[nH]c3cc(F)ccc3c2C[C@H]2C[C@H](O)CN2C(=O)[C@H](CC)NC(=O)[C@H](C)NC)[nH]c2cc(F)ccc12`, the Potency in [2] is 6.85 µM (active); in test [3] it was 3.85 µM (active); in test [4] it was 7.69 µM (active). Further, the Potency result in the test with CRL-7250 was “inactive”.

Take `C[C@](Cc1c[nH]c2ccccc12)(NC(=O)OC1C2CC3CC(C2)CC1C3)C(=O)NC[C@H](NC(=O)CCC(=O)O)c1ccccc1` (some centres undefined): the Potency entry (in test [1]; in [4]; in test [5]; in test [6]; in the test with CRL-7250) was “inactive” each time.

The compound `NC(=O)c1cccc(-c2cccc(OC(=O)NC3CCCCC3)c2)c1` showed a parasite growth, % of DMSO control in test [11] of 81%. In addition, the parasite growth remaining, % of DMSO control (lower = more inhibition) in test [12] was 98%. Also, the parasite growth, % of control (lower = inhibition) in test [13] came to 37.9%. Also, the Potency in test [2] is 4.32 µM (active); in [3], 8.63 µM (active); in test [4], 6.85 µM (active). The Potency result (in test [5]; in the test with CRL-7250) was “inactive” in each case.

`CCC(C)CCCCC(=O)N[C@@H](CCN)C(=O)NC(C(=O)N[C@H](CCN)C(=O)N[C@@H]1CCNC(=O)C([C@@H](C)O)NC(=O)[C@@H](CCN)NC(=O)[C@@H](CCN)NC(=O)[C@@H](CC(C)C)NC(=O)[C@H](Cc2ccccc2)NC(=O)[C@H](CCN)NC1=O)[C@@H](C)O` (stereo partly drawn) ({Octanoyl(6-Me)}-[Dab][ξThr(3R)][dDab][dDab][Dab]F[dL][dDab][dDab][ξThr(3R)]; lactam 4-C): the Potency result (in test [1]; in [5]; in test [6]; with CRL-7250) was “inactive” in each case.

With `CCCc1nc(C(C)(C)O)c(C(=O)O)n1Cc1ccc(-c2ccccc2-c2nn[nH]n2)cc1`, the Potency entry (in test [1]; in test [3]; in [4]; in test [9]; in test [5]; with CRL-7250) was “inactive” in each case. In addition, the outcome in test [8] and in test [10] was inactive. Also, the activity change, negative = inhibition in test [6] is -8.69% and -17.9%.

`O=C(O)c1ccc(Nc2ncc3c(n2)-c2ccc(Cl)cc2C(c2c(F)cccc2F)=NC3)cc1`: the Potency result (in [1]; in test [4]; in [5]; in the test with CRL-7250) was “inactive” each time. For the same compound, the Potency in test [2] was 10.9 µM (active); in [14], 1.08 µM (active).
